Assay outcomes (PubChem)
The sample as a whole holds a higher share of hits than the screen did.
Pf Dd2 inh: qHTS Primary assay for Inhibitors of Plasmodium falciparum Dd2 growth in vitro | P. falciparum Dd2 growth, SYBR Green, 72 h | Potency, µM (titrated, usually from 28.9 µM), for inactives: at the top dose activity, negative = inhibition, usual class: inhibitors | actives 4.3% (n = 120,000) | AID 1347417, 2020; active = well fitted inhibition curve with a large enough effect;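 note: plate controls were DMSO vehicle for no effect and reference drug for full effect; nearly all actives have a fitted effect of over 65% in size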
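Infected erythrocytes (Dd2, 0.3% parasitemia, 2.5% hematocrit final) are added to compound in RPMI-1640/Albumax II medium, grown 72 h at 37C in low oxygen, then lysed with saponin/Triton-X containing SYBR Green and read by fluorescence.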
An asterisk follows results filed as active; i = inactive; [ ] = dose if it differs, or a comment. Potency is the fitted concentration of half-maximal effect.

SMILES	Pf Dd2 inh
Cc1ccc(C2Cn3nnc(C(=O)N4CCC(C(=O)NCc5ccncc5)CC4)c3CO2)cc1 (stereo not given)	i
Cc1ccc2nc(C3CCN(Cc4cccc(-c5ccsc5)c4)CC3)[nH]c(=O)c2c1	7%
COc1cccc(N2CC(C(=O)NCCOc3ccccc3)NC2=O)c1 (stereo not given)	12%
CCOC(=O)Cn1c(=O)n(-c2cccc(Cl)c2)c2nc(-c3ccccc3Cl)nc(C(N)=O)c21	10µM*
O=C(Cn1c(=O)oc2ccccc21)NCc1ccc(Cl)cc1	6%
COc1cccc(CN2CCC3(Cc4ccccc4NC3=O)C2)c1 (stereo not given)	-4%[44.1 µM]
C[C@]1(CO)[C@H]2Cc3sc(NC(=O)c4ccco4)nc3[C@@H](CC(=O)NCc3cccnc3)[C@]2(C)CC[C@H]1O	7.1µM*
N#Cc1ccc(CN2CCCC3(COc4ccccc4C(=O)N3)C2)cc1 (stereo not given)	-24%
Cc1cc(C)nc(SCc2ccc(C(=O)N3CC[C@@](C)(O)[C@@H](O)C3)o2)n1	i
COc1ccc(C(=O)N2CCCCCCN(C)C(=O)[C@@H]3CCC[C@@H]32)cc1	-2%
COc1ccc(Cl)cc1C(=O)N1[C@@H]2CC[C@H]1CC(NC(=O)c1ccncc1)C2 (stereo not given in full)	-12%
COc1cccc(C(=O)N2CCC(N3C(=O)CCC3C(=O)NCc3ccccc3)CC2)c1C (stereo not given)	-5%
Cc1ccc(-c2noc(C3CCN(C(=O)CC(C)C)CC3)n2)nn1	-5%
COCC[C@]1(O)CCN(Cc2cc(F)ccc2-n2cccn2)C[C@H]1C	-4%
CS(=O)(=O)N1CCC(C2CCN(Cc3ccsc3)C2)CC1 (stereo not given)	i
COc1ccc(CCCn2ccnc2-c2cn(C3CCNCC3)nn2)cc1	-7%
CC1(c2ccccc2)N(Cc2ccccc2C#N)C(=O)OC12CCN(C(=O)c1ccc(F)cc1)CC2 (stereo not given)	i
COc1cccc(CC(=O)Nc2ccc3c(N4CCCCC4)ncnc3c2)c1	11µM*
CCn1cnnc1-c1nn(C)c2c1CN(C(=O)CN1CCCCCC1)CC2	0%
COc1ccc(CNC(=O)[C@@H]2Cc3nc[nH]c3CN2C(=O)NC2CCCCC2)cc1	3%[44.1 µM]
Cc1ccc(CN2CCC3(CC2)Cc2ccccc2NC3=O)cc1	4.5µM*
CCN(CC)C(=O)CSc1nc(-c2ccc(C)cc2)nc2c1Cc1c(CO)cnc(C)c1O2	10µM*
NCC(=O)N1Cc2ccccc2CC2(CCN(CC3CCOCC3)C2)C1 (stereo not given)	8.9µM*
CC(C)(C)NC(=O)CN1C(=O)NC2(CCC(C(C)(C)C)CC2)C1=O (stereo not given)	-24%
NC(=O)c1cccc(CN2CCC3(Cc4ccccc4N(C(=O)C4CCCC4)C3)C2)c1 (stereo not given)	-23%
SMILES	Pf Dd2 inh
CN(Cc1nc(-c2ccncc2)no1)C1CCC2(CCNCC2)CC1	4%
CN(Cc1ncc[nH]1)C(=O)C1CCC(=O)N(CCN2CCOCC2)C1 (stereo not given)	22%
Cc1ccc2nc(C3CCN(Cc4ccccc4)CC3)[nH]c(=O)c2c1	-5%
COc1ccc(CN2C(=O)CO[C@H]3CN(Cc4c[nH]c5ccccc45)C[C@H]32)cc1	7.9µM*
O=C(Cc1ccccc1)NCC1CN(C(=O)C2CCOCC2)CC12CN(c1ccccc1)C2 (stereo not given)	-21%
O=c1[nH]ccn1C1CCN(Cc2ccc(F)cc2)CC1	-1%[44.1 µM]
O=C(NCC1(COc2ccccc2)C[C@@H](O)[C@@H](O)C1)C1CCOCC1 (stereo not given in full)	22%[44.1 µM]
Cc1ccccc1C(=O)Nc1nnc(S(=O)(=O)N(C)Cc2ccccc2)s1	35%
O=C(Cn1ccn2nc3c(c2c1=O)CCCCC3)Nc1ccccc1	i
CN1C[C@@H](NS(=O)(=O)Cc2ccccc2)C[C@H]1c1nc(Cc2ccccc2)no1	i
COc1cccc(CN2CC(Oc3ccccc3C(=O)NCc3ccccc3)C2)c1	3.5µM*
COCCN1CCCCCC(O)c2cc(C(=O)NCCN3CCOCC3)ccc21 (stereo not given)	2%
COc1ccc(C(=O)N2CCCC(c3nc(C4CCOCC4)no3)C2)cc1OC (stereo not given)	52%
Cc1ccccc1[S+](=O)([O-])N1CCC2OCCN(Cc3ccccc3F)C(=O)C2C1 (stereo not given)	i
Cc1cnc(C(=O)N2CCCN(C(=O)C3CC3)C(c3ccccc3)CC(=O)NCC2)cn1 (stereo not given)	13%
CCc1nc(-c2nnn3c2COC(c2ccc(OC)cc2)C3)no1 (stereo not given)	i
Cc1ccccc1CNC(=O)c1ccc(Cn2c(SCc3ccccc3)nc3cccnc32)cc1	11µM*
CCCc1cc(CN(C)c2nc(CCN)nc3sc(C)c(C)c23)[nH]n1	10µM*
O=C(Nc1cccc(C(F)(F)F)c1)c1cc2ccc3cccnc3c2[nH]1	30%
CC(=O)NCC(=O)N1C[C@@H](COc2cccnc2)[C@H](c2ccccn2)C1	21%
COc1ccc(CNC(=O)c2c(Nc3ccc(OC)cc3OC)sc(C(=O)c3ccc(Cl)cc3)c2N)cc1	i
O=C(Cc1c[nH]c2ccccc12)N1CCC(Cc2nc(-c3ccccc3)n[nH]2)CC1	-5%
CC(C)CN[C@@H]1C[C@H](Cn2cc(C3CC3)nn2)[C@@H](O)[C@H]1O	1%[44.1 µM]
Cc1ccc(C(=O)N[C@@H]2CN(C)C[C@H]2CN(C)C)s1	26%
CCCCNC(=O)C1CCN(C(=O)c2ncn3c2COC(c2ccc(F)cc2)C3)CC1 (stereo not given)	-9%
SMILES	Pf Dd2 inh
CC1=C[C@@H](CNC(=O)C(C)(C)C)[C@H](C(C)C)C[C@H]1CC(=O)N1CCN(c2ccccn2)CC1	-6%
Cc1cc(C)cc(NC(=O)N2CCCC(c3noc(COc4ccccc4F)n3)C2)c1 (stereo not given)	i
CC(C)CCNC(=O)c1ccc(N2CC3CC(C2)[C@H]2CCCC(=O)N2C3)nc1 (stereo not given in full)	i
CCOC(=O)c1c(NC(=O)c2ccccc2C)sc2c1CCCC2	2%
CCNC(=O)[C@@H]1C[C@@H](NC(=O)Cn2nccc2C)CN1Cc1ccccn1	5%
COc1ccc(-c2ccnc(-c3nnc(C)n3CCN(C)C)c2)cc1OC	i
COc1cc(C2c3c(-c4ccccc4O)n[nH]c3C(=O)N2CCO)ccc1OCC(C)C (stereo not given)	10µM*
C#CCN(C)C[C@@H]1C=C(C)[C@H](Cc2nnc(-c3ccc(C)cc3)o2)C[C@H]1C(C)C	-11%[44.1 µM]
O=C(c1ncccc1F)N1CCCn2ccnc2C1c1ccccc1 (stereo not given)	15%
CCN(C(=O)Cn1c(=O)n(Cc2ccc3c(c2)OCO3)c(=O)c2ccc(C(=O)NC3CCCCC3)cc21)c1cccc(C)c1	1.3µM*
Cc1cccc(OCC(O)Cn2c(=N)n(CCN3CCCCC3)c3ccccc32)c1 (stereo not given)	10µM*
C[S+](=O)([O-])NCCn1ccc2cc(OC3CCN(C(=O)C4CCCC4)CC3)cnc21	i
COc1ccc(NC(=O)C2CC(=O)N(c3n[nH]c4cccc(F)c34)C2)cc1Cl (stereo not given)	-1%
O=C(NCc1ccccc1)c1ccc2c(c1)n(Cc1ccc(F)cc1)c(=O)c1ccnn12	i
Cc1ccccc1Oc1ncccc1CNC(=O)C(C)(C)n1cccc1	-5%
CC(C)NC(=O)C[C@@H]1C[C@H]2O[C@H](CNC3CCCC3)[C@@H](O)[C@H]2O1	-8%[44.1 µM]
CC(C)CN(CC(C)C)CC(O)Cn1cc(/C=C/C(=O)c2ccccc2)c2ccccc21 (stereo not given)	2.5µM*
